MCF10A rerep – inducers of DNA re-replication in MCF 10A breast cells; MCF 10A DNA re-replication, Hoechst nuclear intensity, 48 h; Potency, µM (highest dose often 46.1 µM), for the others: at the top dose activity, positive = re-replication, actives largely listed as activators; 2.9% of 350,000 active; AID 624296; also: potency is read from the fitted curve at half-maximal effect; % of control where 0% means no effect; nearly all actives have a fitted effect of over 50% in size
SW480 rereplic – DNA re-replication induction in SW480 cells | Potency, µM (top dose mostly 46.1 µM), inactives show top-dose re-replication activation, hits mostly activators | 1.8% of 340,000 active | SW480 DNA re-replication, Hoechst DNA content imaging, 48 h; also: potency is read from the fitted curve at half-maximal effect; % of control where 0% means no effect; nearly all actives have a fitted effect of over 55% in size
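Quantitative HTS format with DMSO vehicle controls; 48 hr drug incubation at 37 C, then 40 min Hoechst staining and scanning imager measurement at 405 nm excitation.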
BCR signal inh – inhibitors of chronic active B-cell receptor signaling; Potency, µM (top dose mostly 46.1 µM), for the others: top-dose activity change, negative = inhibition, actives largely listed as inhibitors; 0.05% of 340,000 active; AID 493014; ABC-DLBCL IkBa-CBG/CBR reporter, luminescence ratio, 4 h; active = well fitted inhibition curve with a large enough effect in the signal ratio, with a control signal flat, not every such curve was filed as active; inconclusive = small, poorly fitted or top-dose-only effect, or effect the other way, or a change in a side signal; the % refers to the signal ratio;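 also: potency is read from the fitted curve at half-maximal effect; plate controls were basal doxycycline-induced cells for no effect and cells given 10 µM MG132 for full effect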
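Doxycycline induced both beetle luciferases in TMD8 lymphoma cells; IKK-driven degradation limits the IkappaBalpha-fused green signal, while red luminescence normalises for cell number and nonspecific effects. Compounds tested up to 46 uM, 4 hrs.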
RORg inh – blocks mouse ROR gamma transcriptional activity; Drosophila S2 Gal4-RORgamma UAS-luciferase reporter, 20 h; 5.4% of 310,000 active; Potency, µM (doses to about 53.6 µM), for the others: top-dose activity change, negative = inhibition, most hits filed as inhibitors; also: potency is read from the fitted curve at half-maximal effect; % is scaled to controls: 0 for no effect and ±100 for the full control effect; nearly all actives have a fitted effect of over 60% in size
Target sequence (P51450 whole entry, looked up, the tested form may be a part): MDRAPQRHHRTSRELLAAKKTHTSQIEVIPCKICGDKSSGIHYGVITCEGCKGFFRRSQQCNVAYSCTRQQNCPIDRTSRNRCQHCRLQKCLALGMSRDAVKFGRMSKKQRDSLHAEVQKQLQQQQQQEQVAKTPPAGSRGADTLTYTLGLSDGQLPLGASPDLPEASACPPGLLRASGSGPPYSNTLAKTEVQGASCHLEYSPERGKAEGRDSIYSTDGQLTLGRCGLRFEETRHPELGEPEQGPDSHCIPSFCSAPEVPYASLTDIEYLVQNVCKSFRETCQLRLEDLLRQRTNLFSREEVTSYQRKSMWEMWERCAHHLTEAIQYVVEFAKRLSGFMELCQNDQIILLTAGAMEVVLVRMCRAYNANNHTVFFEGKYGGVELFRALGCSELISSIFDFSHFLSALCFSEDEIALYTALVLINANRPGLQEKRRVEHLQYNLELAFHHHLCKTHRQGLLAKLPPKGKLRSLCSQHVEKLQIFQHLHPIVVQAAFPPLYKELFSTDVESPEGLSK
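Read-out: Photinus luciferase luminescence; inhibitors lower reporter signal. Insect Schneider cells with Gal4-ROR gamma fusion under metallothionein promoter, UAS reporter; 700 uM final copper sulfate induction, 20 hr, ambient temperature.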
Giardia killer – Giardia lamblia killing; Giardia lamblia trophozoite viability; activity change, % at 7.66 µM, hits read low; 0.15% of 340,000 active; in the data active = activity change below about -80%; inconclusive = between about -30% and that limit;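 also: parasites exposed to compound for two days anaerobically before the ATP read; % is scaled to controls: 0 for no effect and ±100 for the full control effect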
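Media and compound were dispensed first, then trophozoites at 100 cells/well; plates sat 48 hrs at 37 deg C without oxygen before ATP luminescence reagent was added and read after 15-30 min at room temperature.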
VP16 counter – Gal4-VP16 reporter inhibition counter-screen; Drosophila S2 Gal4-VP16 UAS-luciferase, luminescence, 20 h; Potency, µM (doses to about 53.6 µM), without a hit: at the top dose activity, negative = inhibition, hits mostly inhibitors; 3.5% of 310,000 active;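 also: Gal4-VP16 expression switched on by copper sulfate through the metallothionein promoter; potency is read from the fitted curve at half-maximal effect; % is scaled to controls: 0 for no effect and ±100 for the full control effect; nearly all actives have a fitted effect of over 50% in size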
Active calls of the source: *; ! = not active in a repeat; [ ] = remark or other dose. Sampled rows, rich in hits. Any-hit rate of the full collection: about 8.3%. Unless noted, calls follow the shape of the dose curve; as a rule, active = well fitted curve in the direction sought with a large enough effect; inconclusive = small, poorly fitted or top-dose-only effect, or another doubt; inactive = no such curve, though single readings can be large; an effect the other way counts as inactive or inconclusive.

What do the screens show for `COc1ccc(C(=O)Cc2cc(OC)c(OC)cc2[N+](=O)[O-])cc1`?
MCF10A rerep: -2.7%; SW480 rereplic: 0.2%; BCR signal inh: inconclusive; RORg inh: 29.4%; Giardia killer: -18.1; VP16 counter: 8.9%

Results for COc1ccc(-n2cc(-c3ccc(C)cc3)[n+]3c2SCC3)cc1 ?
MCF10A rerep: inconclusive; SW480 rereplic: -6.5%; BCR signal inh: 0.5%; RORg inh: -21.6%; Giardia killer: 20.5; VP16 counter: 7.94µM*

Results for C/C(=N\NC(=O)c1c(C)nc2ccccn12)c1ccc(N2CCOCC2)cc1 ?
MCF10A rerep: -1.6%; SW480 rereplic: -1.2%; BCR signal inh: -7.5%; RORg inh: -2.2%; Giardia killer: 8.5; VP16 counter: -7.9%

Results for COc1ccccc1N(Cc1ccccc1)S(=O)(=O)c1cccc(C(=O)Nc2cc(C)ccn2)c1 ?
MCF10A rerep: 4.6%; SW480 rereplic: 21.1%; BCR signal inh: 4.0%; RORg inh: 6.31µM*; Giardia killer: -3.9; VP16 counter: 10µM*

How did O=C(NC1CCN(C(=S)Nc2ccc(F)cc2)CC1)C1CCCCC1 do in these assays?
MCF10A rerep: -2.1%; SW480 rereplic: 1.3%; BCR signal inh: -5.7%; RORg inh: 0.7%; Giardia killer: -1.6; VP16 counter: 8.8%

Results for COC(=O)c1c(C)[nH]c(C(=O)CN(C)CC(=O)Nc2cccc(F)c2)c1C ?
MCF10A rerep: -4.2%; SW480 rereplic: inconclusive; BCR signal inh: -12.2%; Giardia killer: -5.7

How did CC1=CC(C)(C)n2c(O)c(N=N)c3c(C)ccc1c32 do in these assays?
MCF10A rerep: inconclusive; SW480 rereplic: 6.4%; BCR signal inh: inconclusive; RORg inh: -2.8%; Giardia killer: -3.8; VP16 counter: -27.3%

What do the screens show for `Cc1nc2ccccc2c(=O)n1/N=C/c1ccc(O)c(O)c1O`?
MCF10A rerep: -4.7%; SW480 rereplic: -8.1%; BCR signal inh: -0.4%; RORg inh: -18.1%; Giardia killer: -3.2; VP16 counter: 4.0%

What do the screens show for `COC(=O)c1cc(C#N)c(N2CCN(C)CC2)nc1C`?
MCF10A rerep: 20.6µM*; SW480 rereplic: -69.5%; BCR signal inh: -1.2%; RORg inh: -6.1%; Giardia killer: -8.9; VP16 counter: 4.9%

What do the screens show for `CCn1c(-c2cccnc2)n[nH]c1=S`?
MCF10A rerep: -2.3%; SW480 rereplic: -3.8%; BCR signal inh: -0.6%; RORg inh: inconclusive; Giardia killer: 12.7; VP16 counter: -9.9%

What do the screens show for `C=C1C2CC[C@@]3(C)C(c4ccoc4)OC(=O)C[C@@]13OC1CC(=O)C(C)(C)C(C(O)C(=O)OC)[C@]12C` (stereo partly drawn)?
RORg inh: 0.0%; VP16 counter: -4.1%

Results for COC(=O)C1=C(C)N(CCc2cc(OC)c(OC)c(OC)c2)C(=O)N[C@H]1c1ccc(Br)cc1 ?
MCF10A rerep: 24.7%; SW480 rereplic: 24.3%; BCR signal inh: -8.8%; RORg inh: 10.8%; VP16 counter: 1.7%

Results for COC(=O)/C(=C\c1ccc(O)cc1)c1nc2ccccc2[nH]1 ?
MCF10A rerep: 16.4µM*; SW480 rereplic: 2.59µM*; BCR signal inh: inconclusive; RORg inh: 7.6%; Giardia killer: -27.0; VP16 counter: 23.6%

How did COc1ccc2nc(NC(=O)c3ccco3)sc2c1 do in these assays?
MCF10A rerep: -2.3%; SW480 rereplic: 3.5%; BCR signal inh: inconclusive; RORg inh: 10µM*; Giardia killer: inconclusive; VP16 counter: 10µM*

What do the screens show for `CCOCCCNC(=S)NCCNc1nc2ccc(C)cc2cc1C#N`?
MCF10A rerep: inconclusive; SW480 rereplic: inconclusive; BCR signal inh: 12.1%; RORg inh: inconclusive; Giardia killer: 11.7; VP16 counter: 6.6%

How did COc1ncc2nc(-c3ccc(F)cc3)c(=O)n(Cc3ccc(F)cc3)c2n1 do in these assays?
RORg inh: -33.6%; VP16 counter: -15.5%

How did COC1=CC(=O)CC(C)C12Oc1c(Cl)c(OC)cc(OC)c1C2=O (stereo not drawn) do in these assays?
MCF10A rerep: inconclusive; SW480 rereplic: 23.1µM*!; BCR signal inh: inconclusive; RORg inh: -0.3%; Giardia killer: -17.3; VP16 counter: -11.1%

How did Cc1ccc(C)c(-c2nnc(NC(=O)Cc3ccc(F)cc3)o2)c1 do in these assays?
MCF10A rerep: inconclusive; SW480 rereplic: -3.0%; BCR signal inh: 0.6%; RORg inh: 0.631µM*; Giardia killer: -14.9; VP16 counter: 0.562µM*

How did CCCOc1cccc(C(=O)NC(=S)Nc2ccc(N3CCN(C)CC3)cc2)c1 do in these assays?
MCF10A rerep: -1.7%; SW480 rereplic: -15.3%; BCR signal inh: -2.3%; RORg inh: -16.4%; Giardia killer: -16.7; VP16 counter: -8.1%[10 µM]

How did O=C(Cc1ccccc1)N/N=C/C=C/c1ccccc1[N+](=O)[O-] do in these assays?
MCF10A rerep: -28.2%; SW480 rereplic: -7.6%; BCR signal inh: 14.1%; RORg inh: 15.5%; Giardia killer: -9.2; VP16 counter: inconclusive

How did COc1cccc(C2c3cc4c(cc3OC(NNC(N)=O)C2C)OCO4)c1O (stereo not drawn) do in these assays?
MCF10A rerep: 3.26µM*; SW480 rereplic: 8.2µM*; Giardia killer: -10.9

How did N#Cc1c(N2CCN(c3ccc([N+](=O)[O-])cc3)CC2)[n+](=O)c2ccc(Cl)cc2n1[O-] do in these assays?
MCF10A rerep: inconclusive; SW480 rereplic: 8.2µM*; Giardia killer: inconclusive

How did CN(C)CCn1c2c(c(SCC(=O)Nc3cccc4ccccc34)nc1=O)CCCC2 do in these assays?
MCF10A rerep: 17.1%; SW480 rereplic: 0.581µM*; BCR signal inh: inconclusive; Giardia killer: 10.7

What do the screens show for `CCN(CC)c1ccc(NC(=S)NCC2CCCO2)cc1` (stereo not drawn)?
MCF10A rerep: -2.9%; SW480 rereplic: -2.5%; BCR signal inh: -0.5%; RORg inh: 14.1µM*; Giardia killer: 13.8; VP16 counter: 12.6µM*

Results for CN(C)c1nc(N)c2ncc(=S)[nH]c2n1 ?
MCF10A rerep: 29.1µM*; SW480 rereplic: inconclusive; BCR signal inh: 3.7%; RORg inh: -37.6%; Giardia killer: 11.9; VP16 counter: -5.7%

What do the screens show for `C/C(CC1CC(C)OC1=O)=N\NC(N)=S` (stereo not drawn)?
MCF10A rerep: -5.0%; SW480 rereplic: inconclusive; BCR signal inh: 0.5%; RORg inh: 8.91µM*; Giardia killer: inconclusive; VP16 counter: inconclusive

How did Cc1nc2ccccc2n1CC(=O)NCc1ccccc1 do in these assays?
MCF10A rerep: -5.9%; SW480 rereplic: 1.2%; BCR signal inh: 0.6%; RORg inh: -29.8%; Giardia killer: 0.0; VP16 counter: 6.31µM*

How did C=CC(C1=CC(=O)C(OC)=CC1=O)c1ccc(OC)cc1 (stereo not drawn) do in these assays?
RORg inh: -71.9%; VP16 counter: -26.9%
